Results filed as inconclusive are left out. Unmarked numbers belong to inactive results. Activity calls are given as the source filed them. Calls follow the shape of the dose curve; as a rule, active = well fitted cell-killing curve with a large enough effect; inconclusive = small, poorly fitted or top-dose-only effect, or effect the other way; inactive = no such curve, though single readings can be large or run the other way.
Key:
[1] = Quantitative High-Throughput drug screen in 47 multiple myeloma cell lines against the NCATS MIPE library collection: MM1R_ATCC cell viability assay (AID 1918981); also: nearly all actives have a fitted effect of over 35% in size; also: potency is read from the fitted curve at half-maximal effect
Method in brief: (§1)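 Readout: median RLU from CellTiter-Glo after 5 min at room temperature. Preceding step was 48 h drug treatment of 500 cells/well at 37 °C, 5% CO2, with DMSO-only and media-only control wells.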

[2] = Quantitative High-Throughput drug screen in 47 multiple myeloma cell lines against the NCATS MIPE library collection: L363_DSMZ cell viability assay (AID 1918984); conditions: L363 myeloma viability, CellTiter-Glo ATP luminescence, 48 h; viability (% of control): at 45.8 µM (top of the series); also: nearly all actives have a fitted effect of over 40% in size; also: potency is read from the fitted curve at half-maximal effect
Method in brief: as §1

[3] = Quantitative High-Throughput drug screen in 47 multiple myeloma cell lines against the NCATS MIPE library collection: KMS34_JCRB cell viability assay (AID 1918985); also: nearly all actives have a fitted effect of over 40% in size; also: potency is read from the fitted curve at half-maximal effect
Method in brief: as §1

[4] = Quantitative High-Throughput drug screen in 47 multiple myeloma cell lines against the NCATS MIPE library collection: OCIMY5_PLB cell viability assay (AID 1918988); also: nearly all actives have a fitted effect of over 65% in size; also: potency is read from the fitted curve at half-maximal effect
Method in brief: as §1

[5] = Quantitative High-Throughput drug screen in 47 multiple myeloma cell lines against the NCATS MIPE library collection: OPM1_PLB cell viability assay (AID 1918989); also: nearly all actives have a fitted effect of over 40% in size; also: potency is read from the fitted curve at half-maximal effect;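 as to viability (% of control): 100% = DMSO-only wells and 0% = media-only wells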
Method in brief: as §1

[6] = Quantitative High-Throughput drug screen in 47 multiple myeloma cell lines against the NCATS MIPE library collection: U266_ATCC cell viability assay (AID 1919864); also: nearly all actives have a fitted effect of over 35% in size; also: potency is read from the fitted curve at half-maximal effect;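 as to viability (% of DMSO control): 0% = media-only wells without cells and 100% = DMSO-only wells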
Method in brief: as §1

[7] = Quantitative High-Throughput drug screen in 47 multiple myeloma cell lines against the NCATS MIPE library collection: PE2_PLB cell viability assay (AID 1919869); also: nearly all actives have a fitted effect of over 35% in size; also: potency is read from the fitted curve at half-maximal effect;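 as to viability (% of control): 100% = DMSO-only wells and 0% = cell-free media-only wells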
Method in brief: as §1

[8] = Quantitative High-Throughput drug screen in 47 multiple myeloma cell lines against the NCATS MIPE library collection: PCM6_Riken cell viability assay (AID 1919870); also: nearly all actives have a fitted effect of over 30% in size; also: potency is read from the fitted curve at half-maximal effect;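 as to viability (% of control): 100% = DMSO-only wells and 0% = media-only wells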
Method in brief: as §1

[9] = Quantitative High-Throughput drug screen in 47 multiple myeloma cell lines against the NCATS MIPE library collection: RPMI8226_ATCC cell viability assay (AID 1919871); also: nearly all actives have a fitted effect of over 30% in size; also: potency is read from the fitted curve at half-maximal effect
Method in brief: as §1

[10] = Quantitative High-Throughput drug screen in 47 multiple myeloma cell lines against the NCATS MIPE library collection: OPM2_DSMZ cell viability assay (AID 1919872); also: nearly all actives have a fitted effect of over 30% in size
Method in brief: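 Inhibition of cell viability is measured here. Each line was plated at 500 cells per well, treated with MIPE 4.0 drugs, kept 48 hours at 37C, then assayed for ATP content by CellTiter-Glo luminescence.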

[11] = Quantitative High-Throughput drug screen in 47 multiple myeloma cell lines against the NCATS MIPE library collection: KMS11_JCRBsus cell viability assay (AID 1919873); also: nearly all actives have a fitted effect of over 50% in size; also: potency is read from the fitted curve at half-maximal effect;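 as to viability (% of control): 100% = DMSO-only wells and 0% = media-only wells without cells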
Method in brief: as §1

[12] = Quantitative High-Throughput drug screen in 47 multiple myeloma cell lines against the NCATS MIPE library collection: KMS28BM_JCRB cell viability assay (AID 1919874); also: nearly all actives have a fitted effect of over 35% in size; also: potency is read from the fitted curve at half-maximal effect
Method in brief: as §1

[13] = Quantitative High-Throughput drug screen in 47 multiple myeloma cell lines against the NCATS MIPE library collection: OCIMY7_PLB cell viability assay (AID 1918987); conditions: OCI-MY7 myeloma viability, CellTiter-Glo ATP, 48 h; viability (% of DMSO): at 45.8 µM (top of the series); also: nearly all actives have a fitted effect of over 65% in size; also: potency is read from the fitted curve at half-maximal effect
Method in brief: as §1

[14] = Quantitative High-Throughput drug screen in 47 multiple myeloma cell lines against the NCATS MIPE library collection: XG1_PLB cell viability assay (AID 1919866); also: nearly all actives have a fitted effect of over 35% in size; also: potency is read from the fitted curve at half-maximal effect
Method in brief: as §1

[15] = Quantitative High-Throughput drug screen in 47 multiple myeloma cell lines against the NCATS MIPE library collection: VP6_DJ cell viability assay (AID 1919867); also: nearly all actives have a fitted effect of over 40% in size; also: potency is read from the fitted curve at half-maximal effect;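 as to viability (% of DMSO): 100% = DMSO-only wells and 0% = wells with media alone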
Method in brief: as §1

[16] = Quantitative High-Throughput drug screen in 47 multiple myeloma cell lines against the NCATS MIPE library collection: UTMC2_PLB cell viability assay (AID 1919868); conditions: CellTiter-Glo ATP luminescence, 48 h; viability (% of DMSO control): at 45.8 µM (top of the series); also: nearly all actives have a fitted effect of over 55% in size; also: potency is read from the fitted curve at half-maximal effect;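 as to viability (% of DMSO control): 100% = DMSO-only wells and 0% = media-only wells without cells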
Method in brief: as §1

[17] = Quantitative High-Throughput drug screen in 47 multiple myeloma cell lines against the NCATS MIPE library collection: KMS28PE_JCRB cell viability assay (AID 1918983); also: nearly all actives have a fitted effect of over 35% in size; also: potency is read from the fitted curve at half-maximal effect
Method in brief: as §1

[18] = Quantitative High-Throughput drug screen in 47 multiple myeloma cell lines against the NCATS MIPE library collection: XG6_PLB cell viability assay (AID 1919865); also: nearly all actives have a fitted effect of over 40% in size; also: potency is read from the fitted curve at half-maximal effect;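 as to viability (% of control): 100% = DMSO-only wells and 0% = media-only wells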
Method in brief: as §1

[19] = Quantitative High-Throughput drug screen in 47 multiple myeloma cell lines against the NCATS MIPE library collection: SKMM1_PLB cell viability assay (AID 1919863); conditions: SKMM1 myeloma viability, CellTiter-Glo ATP, 48 h; viability: stronger effect = lower value; also: nearly all actives have a fitted effect of over 35% in size
Method in brief: as §1

Structure (SMILES) | Potency [1] | Potency [2] | Potency [3] | Potency [4] | Potency [5] | Potency [6] | Potency [7] | Potency [8] | Potency [9] | Potency [10] | Potency [11] | Potency [12] | Potency [13] | Potency [14] | Potency [15] | Potency [16] | Potency [17] | Potency [18] | viability (% of DMSO) [13] | viability [19] [%]
CC(C)[C@H](O)C(=O)N[C@@H](C)C(=O)N[C@@H]1C(=O)N(C)CCc2ccccc21 | inactive | inactive | inactive | inactive | inactive | inactive | inactive | 26.4 µM (active) | inactive | inactive | 0.332 µM (active) | inactive |  |  |  |  |  |  |  | 
Cc1ccc(NC(=O)c2cccc(N(C)C)c2)cc1NC(=O)c1ccc(O)cc1 | 4.18 µM (active) | inactive |  | 1.32 µM (active) | 23.5 µM (active) |  | 18.7 µM (active) | 0.418 µM (active) | inactive |  | 4.18 µM (active) | 5.26 µM (active) | 0.059 µM (active) | 46.9 nM (active) | 0.469 µM (active) | 332 nM (active) |  |  |  | 
CCC[C@@H](NC(=O)[C@@H]1[C@H]2CCC[C@@H]2CN1C(=O)[C@@H](NC(=O)[C@@H](NC(=O)c1cnccn1)C1CCCCC1)C(C)(C)C)C(=O)C(=O)NC1CC1 | 18.7 µM (active) |  |  | 16.6 µM (active) |  |  |  |  | 16.6 µM (active) |  |  | 18.7 µM (active) |  | 14800 nM (active) |  | inactive | 16.6 µM (active) |  |  | 
NS(=O)(=O)c1ccc(Nc2nc(OCC3CCCCC3)c3[nH]cnc3n2)cc1 | 14.8 µM (active) | 20.9 µM (active) |  | 23.5 µM (active) | 20.9 µM (active) |  | 16.6 µM (active) | 10.5 µM (active) | inactive |  |  |  | 13.2 µM (active) | 2640 nM (active) | 16.6 µM (active) | 11800 nM (active) |  | 2.96 µM (active) |  | 
CO[C@H]1C=CO[C@@]2(C)Oc3c(C)c(O)c4c(O)c(c(C=NN5CCN(C)CC5)c(O)c4c3C2=O)NC(=O)C(C)=CC=C[C@H](C)[C@H](O)[C@@H](C)[C@@H](O)[C@@H](C)[C@H](OC(C)=O)[C@H]1C | 0.533 µM (active) | inactive | 2.12 µM (active) | 0.598 µM (active) | inactive |  | inactive | inactive | inactive | inactive |  | inactive |  | inactive |  | inactive |  | inactive |  | 
Cc1csc(-c2nnc(Nc3ccc(Oc4ncccc4-c4ccnc(N)n4)cc3)c3ccccc23)c1 | 20.9 µM (active) | 20.9 µM (active) |  |  | 18.7 µM (active) | 23.5 µM (active) |  | 20.9 µM (active) |  |  |  |  |  | 469 nM (active) |  |  |  |  |  | 
COc1cc([C@@H]2c3cc4c(cc3[C@@H](O[C@@H]3O[C@@H]5CO[C@@H](C)O[C@@H]5[C@H](O)[C@@H]3O)[C@H]3COC(=O)[C@H]23)OCO4)cc(OC)c1O | 0.372 µM (active) |  | 4.18 µM (active) | 14.8 µM (active) | 14.8 µM (active) |  | 1.18 µM (active) |  |  |  |  |  |  |  |  | 418 nM (active) |  |  |  | 
CCCCCCCCCCCCCCCC(=O)O[C@H]1[C@@H](O)[C@@H](O)[C@@H]([C@H](NC(=O)[C@@H]2C[C@@H](CCC)CN2C)[C@H](C)Cl)O[C@@H]1SC | inactive |  |  | inactive |  | 18.7 µM (active) | 10.5 µM (active) | inactive | 3.32 µM (active) | inactive | inactive |  |  | inactive | inactive |  | inactive |  |  | 
c1ccc(-c2oc3ncnc(NC[C@@H]4CCCO4)c3c2-c2ccccc2)cc1 | 23.5 µM (active) |  |  | 14.8 µM (active) | 13.2 µM (active) | 16.6 µM (active) | 16.6 µM (active) |  | 23.5 µM (active) |  | 16.6 µM (active) |  |  |  |  |  | 26.4 µM (active) | 10.5 µM (active) |  | 
Nc1ncnc2c1ncn2[C@@H]1O[C@H](CO)[C@@H](O)[C@@H]1O | 20.9 µM (active) | 1.05 µM (active) | 18.7 µM (active) | 16.6 µM (active) | 20.9 µM (active) | 7.43 µM (active) | 14.8 µM (active) | 1.18 µM (active) |  |  | 5.26 µM (active) | 0.935 µM (active) |  | 935 nM (active) | 0.166 µM (active) |  |  | 2.64 µM (active) | 126% (active) | 106
N[C@@H](CC(=O)N1CCn2c(nnc2C(F)(F)F)C1)Cc1cc(F)c(F)cc1F | inactive |  |  |  |  |  | 3.72 µM (active) | inactive | inactive | inactive | inactive | 4.69 µM (active) |  | inactive | inactive |  | 9.35 µM (active) | inactive |  | 
O=S(=O)(O)c1ccc2cc(N=Nc3cc(S(=O)(=O)O)c4cccnc4c3O)ccc2c1 | 20.9 µM (active) |  |  | 9.35 µM (active) | 13.2 µM (active) |  | 3.32 µM (active) |  | 16.6 µM (active) | inactive |  | 1.87 µM (active) |  | 5900 nM (active) | 16.6 µM (active) |  | 18.7 µM (active) |  |  | 
